# Data as given in PubChem BioAssay (NCI).
# The panel holds about 79,000 compounds, 15% with a hit somewhere; the sample as a whole holds those more often. Unmarked numbers belong to inactive results. Active and inactive are the calls of the source. Rule as the data show it: active = growth inhibition above about 70%; inactive = the rest.
# Legend:
# [1] = NCI Yeast Anticancer Drug Screen. Data for the rad50 strain (AID 155);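 also: 0% = growth of vehicle-only cultures of the same strain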; settings: S. cerevisiae rad50 strain growth inhibition, hits give high values
# Outline: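 DNA repair mutant yeast, compound exposure, growth read-out; inhibition is taken relative to vehicle.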
# [2] = NCI Yeast Anticancer Drug Screen. Data for the mec2-1 strain (AID 157); settings: S. cerevisiae mec2-1 strain, hits give high values
# Outline: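 Vehicle-treated cultures served as reference for growth inhibition of compound-exposed mec2-1 yeast.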
# [3] = NCI Yeast Anticancer Drug Screen. Data for the sgs1 mgt1 strain (AID 161);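 also: 0% = growth of cultures given vehicle only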; settings: S. cerevisiae sgs1 mgt1 strain, hits give high values
# Outline: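 Test agents were incubated with a DNA-repair-mutant yeast strain. Growth was then read and compared against vehicle-treated controls.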
# [4] = NCI Yeast Anticancer Drug Screen. Data for the cln2 rad14 strain (AID 165);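 also: 0% = growth equal to vehicle treated cultures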; settings: S. cerevisiae cln2 rad14 strain, hits give high values
# Outline: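 Each compound was tested on cln2 rad14 yeast. Inhibition of growth was calculated against vehicle-exposed controls.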
# [5] = NCI Yeast Anticancer Drug Screen. Data for the bub3 strain (AID 167); settings: S. cerevisiae bub3 mutant strain, hits give high values
# Outline: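 In this screen, a yeast mutant lacking normal mitotic checkpoint function is challenged with compound. Relative growth versus vehicle gives the inhibition value.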
# [6] = NCI Yeast Anticancer Drug Screen. Data for the mlh1 rad18 strain (AID 175); settings: S. cerevisiae mlh1 rad18 strain growth inhibition, hits give high values
# Outline: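 Vehicle-treated cultures served as the reference for growth inhibition in a yeast strain carrying DNA damage repair alterations exposed to each compound.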
# [7] = at 5.0 µM (retest, dose inferred, filed as 0.5)
# [8] = at 50.0 µM (retest, dose inferred, filed as 5.0)
Compound,"growth inhibition [1, 7]","growth inhibition [1, 8]",growth inhibition ([1]; at 50.0 µM),"growth inhibition [2, 7]","growth inhibition [2, 8]",growth inhibition ([2]; at 50.0 µM),"growth inhibition [3, 7]","growth inhibition [3, 8]",growth inhibition ([3]; at 50.0 µM),"growth inhibition [4, 7]","growth inhibition [4, 8]",growth inhibition ([4]; at 50.0 µM),"growth inhibition [5, 7]","growth inhibition [5, 8]",growth inhibition ([5]; at 50.0 µM),"growth inhibition [6, 7]","growth inhibition [6, 8]",growth inhibition ([6]; at 50.0 µM)
CSc1cc2c(cc1N)Cc1cc(F)ccc1-2,4%,73% (active),98.3% (active),-1%,78% (active),98.2% (active),0%,85% (active),98.5% (active),-10%,93% (active),97.2% (active),-3%,84% (active),98% (active),-2%,82% (active),98.5% (active)
COc1ncnc2nc(SC)[nH]c12,-1%,-2%,99.7% (active),1%,-2%,99.8% (active),-1%,-4%,99.6% (active),0%,-2%,99.7% (active),-1%,-4%,99.7% (active),0%,-4%,99.5% (active)
OC(C/C(=N\N=C(/CC(O)(C(F)(F)F)C(F)(F)F)c1ccccc1)c1ccccc1)(C(F)(F)F)C(F)(F)F,-2%,2%,62.6%,-6%,-11%,51%,-7%,-17%,50.9%,6%,12%,62.1%,1%,-5%,69%,-8%,3%,71.1% (active)
COc1ccc(-n2c3c(c4c(N)ncnc42)CCCC3)cc1,-2%,-4%,-21.3%,-12%,-3%,-7.3%,11%,-3%,-13%,-11%,43%,-33%,-2%,-13%,-69.2%,2%,-13%,-16.4%
COc1ccc([N+](=O)[O-])cc1Nc1c2ccccc2nc2ccccc12,6%,69%,80.8% (active),17%,70% (active),64.2%,0%,58%,49%,-2%,-16%,37.5%,-1%,49%,46.5%,1%,6%,41%
CC(NNC(=S)N1CCCC1)c1ccc2ccccc2n1 (configuration not stated),24%,96% (active),98% (active),6%,96% (active),98.2% (active),22%,96% (active),98% (active),4%,95% (active),97% (active),7%,97% (active),98.2% (active),15%,98% (active),96.4% (active)
C=C(CN1CCCC1)C(=O)c1ccc(OC)cc1,-6%,22%,3.25%,7%,65%,73% (active),-8%,55%,44.4%,31%,81% (active),-20.4%,-6%,54%,-12%,4%,71% (active),46.6%
Cc1c(N)ccc(O)c1C,1%,46%,87.7% (active),-1%,30%,90.9% (active),-2%,37%,43.2%,-3%,17%,86.3% (active),1%,41%,96.8% (active),1%,35%,96.6% (active)
COc1cc(C2C(Cl)C(=O)N2NC(=O)c2ccc(NC(C)=O)cc2)cc(OC)c1OC (configuration not stated),1%,-16%,-8.6%,-9%,-16%,-10.1%,-9%,-7%,8.15%,-16%,-5%,19.1%,3%,-2%,-9.3%,-10%,3%,12.3%
